Our source for the Potency values is PubChem BioAssay (NCATS).

Results filed as inconclusive are left out. Entries that show only a call come without a potency. The source made the active and inactive calls. Calls follow the shape of the dose curve; as a rule, active = well fitted cell-killing curve with a large enough effect; inconclusive = small, poorly fitted or top-dose-only effect; inactive = flat fitted curve, though single readings scatter.
Potency is read from the fitted curve at half-maximal effect.

This assay can be described thus: Quantitative highthroughput screen to assess conditional lethalithy of NOMO1 cells grown in RPMI1640 with untreated serum (RPMI+s) (AID 1963876). Also: nearly all actives have a fitted effect of over 35% in size. The following applies: NOMO1 AML cells in RPMI+serum, CellTiter-Glo viability, 48 h; series mostly up to 45.8 µM. From the text: Assay Provider: Jason Cantor Ph.D.
Department of Biochemistry
University of Wisconsin-Madison, Madison, WI, USA
Chemical screening studies have identified drug sensitivities across hundreds of cancer cell lines but most putative therapeutics fail to translate. Discovery and development of drug candidates in models that more accurately reflect nutrient levels in human blood is a major challenge. Here we performed high-throughput screens in conventional versus Human Plasma-Like Medium (HPLM) to identify compounds that were "missed" when screening using the artificial culture condition. Sets of conditional anticancer compounds spanned phases of clinical development and included non-oncology drugs were assessed. […] We also traced conditional phenotypes for several chemotherapeutics to availability of HPLM-specific metabolites and confirmed others for compounds whose reported targets are encoded by nonessential genes. Our findings establish generalizable strategies for exploiting conditional lethality in HPLM to reveal therapeutic candidates and mechanisms of action in cancer cells.
Described herein are the results of each viability screens against three cell lines: NOMO1 (an acute myeloid leukemia cell line); P12-Ichikawa (a T-cell acute lymphoblastic leukemia); and SEM (a B-cell ALL). Each assay was screened using 3 different cell culture media: homemade human plasma-Like medium with 10% dialyzed fetal bovine serum (HPLM+ds); RPMI1640 with 10% untreated FBS and 5mM glucose (RPMI+s); and RPMI1640 with 10% dialyzed fetal bovine serum and 5 mM glucose (RPMI+ds).
PROTOCOL TABLE (as described by Inglese J, Shamu CE and Guy RK. 2007)
SEQUENCE No. (e.g., 1, 2, 3, etc.); […] (e.g., Cells, Incubation, Reagent, etc.); VALUE and DESCRIPTION.
1; Cells; 5 uL; white, solid bottom 1536-well Greiner assay plate.
2; Compounds; 23 nL; Kalypsis pin tool (Wako USA) equipped with a 1536-well pin head to transfer to the assay plates.
3; Incubation; 48 hours; 37C incubation.
4; Reagent; 3 uL; CellTiter Glo (Promega).
5; Incubation; 5 min, room temperature
6; Detection; Luminescence, Viewlux PerkinElmer.
NOTES (numbers refer to Sequence numbers above)
1. Briefly, 5 ul of cell reagent was dispensed using a Multidrop Combi Dispenser. The NOMO1 and SEM cells were plated at 500 cells/well and the P12-Ichikawa line at 1000 cells/well.
2. After seeding the cells, 23 nL of MIPE 4.1 library compounds (in DMSO) were added to each plate using a Kalypsys 1536 Pintool dispenser. Bortezomib at final concentration of […] and DMSO were added to each plate as positive and negative controls respectively. For each screen, MIPE 4.1 compounds were added over an eleven-point concentration range […] in 3-fold dilutions.
3. Each plate was covered with a stainless steel gasketed lid to prevent evaporation and incubated for 48 hour at 37C, 95% relative humidity, and 5% CO2.
4-5. Three microliter CellTilter-GloTM luminescent substrate mix (Promega) reagent was added to the assay plate and incubated at room temperature for 5 min.
6. The luminescence signal was measured using a ViewLux (PerkinElmer) multiplate reader with a 2 second exposure time per plate. Data for each compound were normalized as percent viability such that measurements for DMSO and the empty well controls in each plate were defined as 100% and 0%, respectively.
As for `CCC1(c2ccc(N)cc2)CCC(=O)NC1=O` (stereo not given), the Potency entry was “inactive”.

Consider `CN(C)CCN(C)CCc1ccc(Cl)c(Cl)c1`, for which the Potency result is “inactive”.

Take `COC1(CS(=O)c2ccccc2)CCN(CCc2c[nH]c3ccc(F)cc23)CC1` (stereo not given): the Potency entry was “inactive”.

Turning to `CC(C)(C)c1cc(C=C(C#N)C#N)cc(Br)c1O`, the Potency entry is “inactive”.

On to `O=C(Oc1ccc([N+](=O)[O-])cc1)N1CCN(Cc2cccc(Oc3ccccc3)c2)CC1`, for which the Potency entry is “inactive”.

As to `CN[C@@H]1Cc2cccc3[nH]c(=O)n(c23)C1`, the Potency result is “inactive”.

For `C[C@]12CCC(=O)C(O)=C1CC[C@@H]1[C@H]3CCC(=O)[C@@]3(C)CC[C@@H]12`, the Potency entry is “inactive”.

For the compound `COc1cccc2c1[C@]13CCN(CC4CC4)[C@H](C2)[C@]1(OC)CCC(=O)C3`, the Potency entry was “inactive”.

Turning to `CC(C)(C)[C@]1(O)C[C@@H]2OC(=O)C[C@@]23C(=O)O[C@@H]2OC(=O)[C@H](O)C213` (stereo not given in full), the Potency result was “inactive”.

`CC(C)c1cccc(C(C)C)c1O`: the Potency result was “inactive”.

In the case of `O=c1[nH]c2ccccc2n1C1CCN(Cc2ccc(-c3[nH]c4cc5ncnc5cc4nc3-c3ccccc3)cc2)CC1`, the Potency result was “inactive”.

For `CC=C(C)C(=O)O[C@H]1C(C)=C2[C@@H]3OC(=O)[C@@](C)(O)[C@@]3(O)[C@@H](OC(=O)CCC)C[C@](C)(OC(C)=O)[C@@H]2[C@@H]1OC(=O)CCCCCCC`, the Potency is 93.5 nM (active).

In the case of `O=C(Nc1ccncc1)C(=O)c1cn(Cc2ccc(Cl)cc2)c2ccccc12`, the Potency is 132 nM (active).

Consider `Cc1nc(-c2ccc(-c3ccc(C(=O)N4CCc5cc6c(cc54)C4(CCN(C)CC4)CO6)cc3)c(C)c2)no1`, for which the Potency result is “inactive”.

As to `Cc1sc2c(c1C)C(c1ccc(Cl)cc1)=N[C@@H](CC(=O)OC(C)(C)C)c1nnc(C)n1-2`, the Potency was 526 nM (active).

With `C[C@H]1CCCC=CC2C[C@H](O)C[C@@H]2[C@H](O)C=CC(=O)O1` (stereo not given in full), the Potency result was “inactive”.

As for `Cc1ccccc1-n1c(Cn2ncc3c(N)ncnc32)nc2cccc(C)c2c1=O`, the Potency is 372 nM (active).

As for `C[C@]12Cc3cn[nH]c3C[C@@H]1CC[C@@H]1[C@H]2CC[C@@]2(C)[C@H]1CC[C@]2(C)O`, the Potency entry was “inactive”.

On to `CC(C)(O)C=CC(=O)[C@](C)(O)[C@H]1[C@H](O)C[C@]2(C)[C@@H]3CC=C4[C@@H](C=C(O)C(=O)C4(C)C)[C@]3(C)C(=O)C[C@@]12C`, for which the Potency is 187 nM (active).

As for `C#CCN(C)[C@H](C)Cc1ccccc1`, the Potency entry was “inactive”.

As to `C[C@@H]1[C@@H](CC(C[C@H]2O[C@@H]3O[C@]4(C)CC[C@@H]5[C@H](C)CC[C@@H]([C@H]2C)[C@@]35OO4)C[S+](=O)([O-])c2ccc(COC(=O)N(C)C)cc2)O[C@@H]2O[C@]3(C)CC[C@H]4[C@H](C)CC[C@@H]1[C@@]24OO3` (stereo not given in full), the Potency was 833 nM (active).

Turning to `COC(=O)[C@@H](N)CCCN=C(N)N[N+](=O)[O-]`, the Potency result is “inactive”.

Turning to `O=C(Oc1ccc([N+](=O)[O-])cc1)N1CCC(C(O)(c2ccc3c(c2)OCO3)c2ccc3c(c2)OCO3)CC1`, the Potency entry was “inactive”.

Turning to `CC[C@@]1(O)C(=O)OCc2c1cc1n(c2=O)Cc2cc3ccccc3nc2-1`, the Potency is 74.3 nM (active).

On to `CC(C)[C@]12O[C@@H]1[C@@H]1O[C@]13[C@]1(O[C@H]1C[C@@H]1C4=C(CC[C@@]13C)C(=O)OC4)[C@H]2O`, for which the Potency was 1.2 nM (active).

Turning to `CC(C)C[C@H](CN)CC(=O)O`, the Potency entry is “inactive”.

Regarding `CC(NC(C)(C)C)C(=O)c1cccc(Cl)c1` (stereo not given), the Potency result is “inactive”.

As for `CC(=O)Nc1ccc(OC[C@](C)(O)C(=O)Nc2ccc([N+](=O)[O-])c(C(F)(F)F)c2)cc1`, the Potency result was “inactive”.

With `CC(=Cc1csc(C)n1)[C@@H]1C[C@H]2O[C@@H]2CCC[C@H](C)[C@@H](O)[C@@H](C)C(=O)C(C)(C)[C@@H](O)CC(=O)O1`, the Potency result is “inactive”.

`O=c1[nH]c2ccccc2n1CCCN1CCC(n2c(=O)[nH]c3cc(Cl)ccc32)CC1`: the Potency entry was “inactive”.

For the compound `Cn1cc(C2=C(c3cn(C4CCN(Cc5ccccn5)CC4)c4ccccc34)C(=O)NC2=O)c2ccccc21`, the Potency entry is “inactive”.

For `CC(=O)O[C@@]12CO[C@H]1C[C@H](O)[C@@]1(C)C(=O)[C@H](O)C3=C(C)[C@@H](O)C[C@@](O)([C@@H](OC(=O)c4ccccc4)[C@@H]21)C3(C)C`, the Potency was 14800 nM (active).

As to `C[C@@H]1CC[C@H]2[C@@H](C)C(=O)O[C@@H]3O[C@@]4(C)CC[C@H]1[C@]32OO4`, the Potency entry was “inactive”.

Regarding `C#CC1(O)CCC2C3CCC4=CC(=O)CCC4(C)C3CCC21C` (stereo not given), the Potency result is “inactive”.

For the compound `CN(C)[C@@H]1C(=O)C(C(N)=O)=C(O)[C@@]2(O)C(=O)C3=C(O)c4c(O)cccc4[C@@](C)(O)[C@H]3C[C@@H]12`, the Potency entry was “inactive”.

Turning to `CC(C)N(CCNC(=O)CN1CCCC1=O)C(C)C`, the Potency result is “inactive”.

For the compound `CC(C)CC(N(C)C)C1(c2ccc(Cl)cc2)CCC1` (stereo not given), the Potency result was “inactive”.

On to `C=C[C@@H]1CN2CCC1C[C@H]2[C@H](O)c1ccnc2ccccc12` (stereo not given in full), for which the Potency entry is “inactive”.

`O=C1C=CC[C@@H]2[C@H]3CCCN4CCC[C@@H](CN12)[C@@H]34`: the Potency entry was “inactive”.

Turning to `CCNC(=O)C[C@@H]1N=C(c2ccc(Cl)cc2)c2cc(OC)ccc2-n2c(C)nnc21`, the Potency is 9350 nM (active).
